Screening results (PubChem BioAssay)
Tau ThT inhib – tau fibrillization inhibition (ThT binding); P10636; recombinant tau K18 P301L, heparin-induced fibrillization, ThT fluorescence; Potency, µM (titrated, usually from 57.4 µM), for the others: top-dose activity, negative = inhibition, actives largely listed as inhibitors; 270,000 compounds, 2.1% hits; AID 1460; also: potency is read from the fitted curve at half-maximal effect; nearly all actives have a fitted effect of over 55% in size
Target sequence (P10636 561-689 P618L limits assumed): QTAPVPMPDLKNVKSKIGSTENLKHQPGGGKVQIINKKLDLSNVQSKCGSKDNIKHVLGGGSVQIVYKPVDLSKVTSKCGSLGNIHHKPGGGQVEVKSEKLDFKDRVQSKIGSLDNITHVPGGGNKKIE
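Aggregation was driven by heparin (20 uM final) acting on recombinant tau […] bearing P301L in 100 mM sodium acetate pH 7; fibrils were detected with Thioflavin T.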
G9a block – G9a (human) methyltransferase inhibition | 350,000 compounds, 8.8% hits | G9a H3K9 monomethylation, AlphaScreen, 2 h | AID 504332 | Potency, µM (top dose mostly 102 µM), for inactives: at the highest dose activity, negative = inhibition, actives largely listed as inhibitors; also: potency is read from the fitted curve at half-maximal effect; nearly all actives have a fitted effect of over 75% in size
Target sequence (Q96KQ7 913-1193 limits assumed): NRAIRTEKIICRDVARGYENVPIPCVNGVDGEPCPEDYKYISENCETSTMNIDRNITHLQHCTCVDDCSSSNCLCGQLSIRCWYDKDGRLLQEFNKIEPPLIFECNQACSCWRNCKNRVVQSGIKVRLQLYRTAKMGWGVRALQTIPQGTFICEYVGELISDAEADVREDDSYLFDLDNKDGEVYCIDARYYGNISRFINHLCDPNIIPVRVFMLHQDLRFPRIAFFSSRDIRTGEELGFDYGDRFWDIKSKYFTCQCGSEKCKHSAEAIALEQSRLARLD
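Chemiluminescent proximity detection of H3K9 monomethylation, read after 10 min bead incubation in the dark. Reaction: 20 nM G9a, 500 nM biotin-H3K9 peptide, 20 uM SAM cofactor, 2 h, room temperature, following 15 min enzyme-compound preincubation.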
Sfp inh – inhibitors of Bacillus subtilis Sfp phosphopantetheinyl transferase; Biochemical Sfp PPTase activity, qHTS; 310,000 compounds, 3.5% hits; Potency, µM, for inactives: largest response in the series, negative = inhibition, hits mostly inhibitors; AID 1490;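 also: the enzyme is Sfp with the accession as filed and its product quenches rhodamine fluorescence; potency is read from the fitted curve at half-maximal effect; 0% = enzyme reaction without inhibitor and -100% = no enzyme wells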
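Fluorescence-quenching assay with 15 nM Sfp, 5 uM rhodamine-CoA and 12.5 uM BHQ-2-labelled ybbR peptide in pH 7.6 Hepes/MgCl2 buffer. Enzyme was pre-incubated with compound for 15 min at room temperature. Rate was taken from the 30-min fluorescence change (525/598 nm).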
FBPA coupling cs – coupling enzyme interference in Giardia aldolase counter-screen; AID 2472; activity change, negative = inhibition, % at 58.2 µM, hits read low; coupling enzyme system counterscreen, AmpLite Red fluorescence; 290,000 compounds, 0.67% hits; in the data active = activity change below about -30%
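Fluorescence at 525 nm excitation and 598 nm emission measured inhibition of the coupled detection system without aldolase. Compounds (at 57.5 uM final) were preincubated 10 min at room temperature with coupling enzyme reagent before a 20 min substrate/AmpLite Red step.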
Tau fibril FP – tau fibrillization inhibition (FP); Potency, µM (top dose mostly 57.7 µM), for the others: at the highest dose activity, negative = inhibition, hits mostly inhibitors; AID 1468; K18 P301L tau heparin fibrillization, Alexa594 FP, 6 h; P10636; 280,000 compounds, 0.39% hits; also: potency is read from the fitted curve at half-maximal effect; nearly all actives have a fitted effect of over 55% in size
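FP of Alexa 594-tau after heparin (20 uM) induction. Substrate: human K18 P301L, 15 uM unlabeled, 0.24 uM labeled. Buffer 100 mM sodium acetate pH 7. 6 hr, 37 C.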
Tau fluor counter – counter-screen for tau fibril formation inhibitors; Potency, µM (series often up to 57.7 µM), without a hit: at the highest dose activity change, negative = decrease; AID 1463; 280,000 compounds, 0.93% hits; tau K18 P301L (four-repeat tau fragment) Alexa594 fluorescence, heparin fibrillization; also: potency is read from the fitted curve at half-maximal effect; nearly all actives have a fitted effect of over 55% in size
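Human K18 P301L tau (15 uM unlabeled plus 0.24 uM Alexa 594-labeled, final) in 100 mM sodium acetate pH 7 was mixed with compound and 20 uM heparin and incubated 6 hr at 37 C.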
Active calls of the source: *; ? = inconclusive; . = no result given; [ ] = another dose, or the depositor's remark. Compounds with a hit are over-represented: about 11% of the library has one in this group of screens. Unless noted, calls follow the shape of the dose curve; as a rule, active = well fitted curve in the direction sought with a large enough effect; inconclusive = small, poorly fitted or top-dose-only effect, or another doubt; inactive = no such curve, though single readings can be large; an effect the other way counts as inactive or inconclusive. Unless noted, % is scaled to controls: 0 for no effect and ±100 for the full control effect.

SMILES | Tau ThT inhib | G9a block | Sfp inh | FBPA coupling cs | Tau fibril FP | Tau fluor counter
CC1CN(C(=O)CCS(=O)(=O)c2ccccc2)CC(C)O1 (centres undefined) | . | 30%[59 µM] | 15% | -4 | . | .
CCOC(=O)c1c(S(=O)(=O)NCCc2ccco2)c(C)n(C)c1C | . | -9% | 19% | -1 | . | .
O=C(CCS(=O)(=O)c1ccc(Cl)cc1)Nc1nnc(-c2ccco2)o1 | . | -37% | . | . | . | .
CCC(C(=O)NCCc1cc(OC)ccc1OC)n1nc(C)c2sc3ccccc3c2c1=O (centres undefined) | 14% | 5%[59 µM] | . | . | -13% | -25%
COc1ccc(C/C(C)=N/NC(=S)Nc2ccc(Cl)cc2)cc1 | . | 7.1µM* | ? | 1 | -3% | -28%
COc1ccc(/C=C/c2cc(OC)c(OC)cc2CC[N+](C)(C)C)cc1 | -13% | . | -15% | 2 | -3% | -11%
Cc1cc(N/N=C(/CCC(=O)O)C(=O)O)nc2ccccc12 | -9% | 3.2µM* | 50µM* | 1 | 0% | 1%
Cc1c(NC(=O)c2c(N)sc3c2CCCC3)c(=O)n(-c2ccccc2)n1C | ? | ? | 28µM* | -10 | ? | -10%
CC(=O)c1cc2c(O)c(O)ccc2o1 | ? | 4µM* | 56µM* | -11 | -11% | -15%
Cc1ccc(Nc2nc(N)c([N+](=O)[O-])c(NCCO)n2)cc1 | ? | -14% | 3% | 3 | 2% | -17%
CCOC(=O)c1ccccc1NC(=O)CSC(C)C(=O)Nc1cc(C)on1 (centres undefined) | . | -5%[0.501 µM] | . | . | . | .
C[n+]1cc[nH]c1SCC(=O)c1ccccc1 | -17% | 50µM* | -25% | 2 | -6% | -13%
NC(=O)CSc1nnc2ccc(-c3ccc(F)cc3)nn12 | 5% | -14% | -16% | 0 | -1% | 2%
O=C(O)CCN1Cc2ccccc2C1=O | -7% | 50µM* | 11% | 0 | -4% | -4%
Cc1cccc(C)c1NC(=O)CN(C1CCCCC1)S(C)(=O)=O | . | . | -3% | 0 | . | .
COc1ccc(OC)c(C(=O)/C=C/c2cccnc2)c1 | . | 50µM* | -28% | 2 | . | .
Cc1ccc(S(=O)(=O)/N=C2\C(=O)c3ccccc3C([O-])=C2n2cc[n+](CCC(C)C)c2)cc1 | ? | ? | 6% | -52* | -10% | -24%
CCOc1c(Br)cc(C(=O)N2CCCN(C)CC2)cc1OC | . | -1% | 25% | 0 | . | .
c1ccc(COc2ccc(OCCn3cncn3)cc2)cc1 | -10% | 3%[59 µM] | 10% | 3 | 5% | -3%
COCCN1C(=O)N(c2cccc(C)c2)C(=O)C1CC(=O)Nc1cc(OC)cc(OC)c1 (centres undefined) | . | 1% | 3% | 1 | . | .
O=C1CCCc2c1nc(-c1ccccc1F)n2O | -4% | ? | 7% | 4 | -1% | -3%
CCc1cccc(NC(=O)Cn2c(=O)c(C(F)(F)F)nc3ccccc32)c1 | -2% | 0%[59 µM] | . | . | -7% | 1%
COCCSc1ccccc1C(=O)Nc1ccc(Cl)cc1 | -14% | 7.1µM* | ? | -5 | -5% | -23%
O=C(NCc1ccco1)c1sc(=S)n2c1[nH]c(=O)c1ccccc12 | -16% | 22µM* | 45µM* | 1 | -2% | -9%
Cc1nn(CC(=O)NC(=O)NC2CCCC(C)C2C)c(=O)c(C#N)c1C (centres undefined) | . | 5%[59 µM] | . | . | . | .
SMILES | Tau ThT inhib | G9a block | Sfp inh | FBPA coupling cs | Tau fibril FP | Tau fluor counter
COc1cccc(-c2nnc(-c3ccc(C)o3)o2)c1 | ? | 13µM* | 56µM* | -6 | -1% | -18%
Cc1cc[n+](-c2[nH]c(=O)sc2/C=N/N=C(\[O-])c2ccncc2)cc1C | . | -6% | ? | 1 | . | .
CCc1ccccc1N(CC(=O)N1CCc2ccccc2C1)S(C)(=O)=O | . | . | 3% | -2 | . | .
O=C(O)COc1ccccc1/C=N/Nc1ccc(S(=O)(=O)Nc2ccc(Cl)cc2)cc1[N+](=O)[O-] | 14µM* | 35µM* | -10% | 7 | ? | ?
Cc1oc2c(O)c(O)ccc2c(=O)c1-c1ccccc1 | ? | ? | 50µM* | -12 | -8% | -13%
CCCn1c(=NC(=O)c2ccco2)c(C(=O)OCC)cc2c(=O)n3ccccc3nc21 | -6% | 2%[12.7 µM] | ? | 3 | 4% | 1%
Cc1cc2c(cc1NS(=O)(=O)c1ccc(NC(=O)CC(C)C)cc1)n(C)c(=O)c(=O)n2C | -5% | 24%[59 µM] | . | . | 8% | -3%
CCOc1ccc(NCc2cccn2-c2nnc(N3CCC(C(=O)NCc4ccccc4Cl)CC3)s2)cc1 | ? | ? | . | . | 8% | ?
O=C(O)C1CSC(c2ccco2)N1 (centres undefined) | ? | 3.2µM* | ? | -5 | -7% | -10%
COc1cccc(N2CC(NC(=O)c3ccc4c(c3)OCO4)CC2=O)c1 (centres undefined) | 1% | 12%[59 µM] | . | . | -1% | 0%
CC1(C)C2CCC1(CS(=O)(=O)N1CCC(C(=O)O)CC1)C(=O)C2 (centres undefined) | -2% | . | 28% | 2 | -1% | 1%
CCN(CC)C(=O)N1CCN(C(=O)N(CC)CC)CC1 | 1% | 15%[0.501 µM] | 16% | 0 | -3% | 1%
COc1ccc(N2CCN(C(=O)CSc3ncccc3-c3nc4ccccc4[nH]3)CC2)cc1 | ? | 25µM* | 1% | 0 | 6% | ?
Cc1cc(C)n2c(Nc3ccc4c(c3)OCCO4)c(-c3ccc(C)o3)nc2n1 | ? | 50µM* | 32µM* | -5 | 9% | -25%
N#C/C(=N\Nc1ccc(S(=O)(=O)N2CCCCCC2)cc1)C(N)=S | 14µM* | 2µM* | ? | 5 | 6% | -19%
COc1ccc(NC(=S)NCCc2c[nH]c3ccccc23)c(OC)c1 | 10% | 50µM* | 26% | -7 | 4% | 13%
O/N=C1\CCCc2c1nc(-c1ccccc1F)n2O | . | 22µM* | ? | 1 | -11% | ?
Cn1cc(S(=O)(=O)N2CCCC2)cc1C(=O)N1CCN(c2ccccc2)CC1 | . | . | 3% | 0 | . | .
CCn1c(CNC(=O)c2ccc(OC)c(OC)c2)nnc1SCC(=O)c1ccc(OC)cc1 | 1% | 11µM* | -14% | 1 | -1% | -7%
